The panel holds about 83,000 compounds, 20% with a hit somewhere; the sample as a whole holds those more often.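 A percent growth of 40 corresponds to 60% growth inhibition; 0 means no net growth; -100 means all cells died. Active threshold: below 10.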 Active and inactive are the calls of the source.
Legend:
Test in all cases: NCI-60 one-dose screen, 48 h (100 = growth as untreated, 0 = no growth, -100 = all killed)
Conditions in all cases: 10 µM unless noted
[1] = system: HCT-15 colon
[2] = system: HT29 colon
[3] = system: SNB-75 CNS
[4] = system: SNB-19 CNS
[5] = system: U251 CNS
[6] = system: PC-3 prostate
[7] = system: SK-MEL-5 melanoma
[8] = system: UACC-62 melanoma
[9] = system: LOX IMVI melanoma
[10] = system: SK-MEL-28 melanoma

Measured: growth

CN(C)C/C=C/C(=O)Nc1cc2c(Nc3ccc(F)c(Cl)c3F)ncnc2cc1OCCOC(F)F
inactive: [4] 36.6% | [5] 27.9% | [6] 11% | [7] 37.5% | [8] 28.9% | [9] 15.3%
active: [1] 9.17% | [2] 2.75% | [3] -19.4%

COc1cc(/C=C/C(=O)c2ccc(NC(=O)CN3CCN(c4cc5c(cc4F)c(=O)c(C(=O)O)cn5C4CC4)CC3)cc2)cc(OC)c1OC
inactive: [1] 18.2% | [3] 76.6% | [4] 34.9% | [6] 21.5%
active: [2] -3.37% | [5] -55.8% | [7] -42.9% | [8] -23.5% | [9] -54.7%

NC(=O)c1cccc(N2Cc3ccccc3OC3=C2C(=O)c2c(O)ccc(O)c2C3=O)c1
active: [1] -49.7% | [2] -55.8% | [3] 6.48% | [4] 1% | [5] -7.38% | [6] -44.5% | [7] -7.12% | [8] -86.1% | [9] -63.5%

COc1ccc(S(=O)(=O)Nc2cc(/C=C\c3cc(OC)c(OC)c(OC)c3)cc(OC)c2OC)cc1OC
inactive: [1] 24.1% | [2] 13.6% | [4] 40% | [5] 23.1% | [6] 34.3% | [7] 23.7% | [8] 37.3% | [9] 48.2%
active: [3] -4.59%

O=C(Nc1ccc(Br)c(Cl)c1)c1cc(F)ccc1O
active: [1] 7.56% | [2] 0.733% | [3] 8.82% | [6] 5.07% | [7] -90.3% | [8] -3.96% | [9] -61.4%
inactive: [4] 19.4% | [5] 12.3%

N#Cc1c(NC(=O)c2ccc([N+](=O)[O-])o2)[n+]([O-])c2cc(F)c(F)cc2[n+]1[O-]
inactive: [1] 95.1% | [2] 102% | [3] 114% | [4] 121% | [5] 102% | [6] 98.8% | [7] 79.6% | [8] 100% | [9] 84.7%

C#CCC1(c2ccc(F)c(F)c2)NS(=O)(=O)c2ccccc21 (centres undefined)
inactive: [1] 103% | [2] 82.9% | [3] 99.1% | [4] 108% | [5] 96.4% | [6] 91.8% | [7] 103% | [8] 106% | [9] 98%

FC(F)(F)c1cccc(-n2nnc3cnc(Nc4ccc(N5CCCCC5)cc4)nc32)c1
inactive: [1] 66.1% | [2] 74.3% | [3] 65.7% | [4] 94.3% | [5] 62.9% | [6] 50.2% | [7] 86.7% | [8] 48.2% | [9] 90%

CCCCCCCCCCCCCCCCC(Br)C(=O)O (centres undefined)
inactive: [1] 83% | [2] 108% | [3] 86.5% | [4] 105% | [5] 102% | [6] 103% | [7] 103% | [8] 105% | [9] 106%

COc1ccc(C2=CC(c3ccc(Oc4ccnc5cc(Cl)ccc45)c(OC)c3)c3c(nc(OC)[nH]c3=O)N2)cc1 (centres undefined)
inactive: [1] 44.5% | [2] 50.5% | [3] 73.1% | [4] 75.1% | [5] 67.7% | [6] 54.9% | [7] 74.6% | [8] 51.9% | [9] 52.7%

CCOC(=O)CC/C(C)=N\Nc1ccc([N+](=O)[O-])cc1
inactive: [1] 35.8% | [2] 52.9% | [3] 93% | [4] 95.5% | [5] 69.1% | [6] 49.7% | [7] 54.3% | [8] 23.5% | [9] 17.1%

c1cc(-c2ccc3c(c2)OCO3)n2nccc2n1
inactive: [1] 97.2% | [2] 103% | [3] 84.5% | [4] 101% | [5] 95.8% | [6] 93.9% | [7] 98.2% | [8] 113% | [9] 102%

CC(=O)Nc1nc(C(=O)N2N=C(C)/C(=C/c3ccccc3)C2=O)cs1
inactive: [1] 105% | [2] 97.5% | [3] 95.5% | [4] 103% | [5] 104% | [6] 97.7% | [7] 108% | [8] 114% | [9] 98.7%

COc1ccc(/C=C2\CCCC3=C2NC(C)=NC3c2ccc(OC)c(OC)c2)cc1OC (centres undefined)
inactive: [3] 35.2% | [4] 60.4% | [5] 18.3% | [6] 32% | [8] 10.9%
active: [1] -61.7% | [2] -2.36% | [7] 6.23% | [9] -72.7%

CN=S(=O)(NC(=O)c1ccc(Cl)cc1Cl)c1ccc(Br)s1 (centres undefined)
inactive: [1] 99.9% | [2] 112% | [3] 73.4% | [4] 103% | [5] 89.3% | [6] 79.2% | [7] 95.3% | [8] 99.9% | [9] 105%

Cc1c(C(=O)NCc2ccccc2)[n+](=O)c2cc(F)ccc2n1[O-]
inactive: [1] 111% | [2] 94.4% | [3] 76.7% | [4] 108% | [5] 102% | [6] 81.9% | [7] 86.7% | [8] 104% | [9] 97.4% | [10] 91.3%

C/C1=C\CCC2(C)OC2CC2CCC(C)(O)C(CC1)C2(C)C (centres undefined)
inactive: [1] 89.4% | [2] 107% | [3] 108% | [4] 87.7% | [5] 91% | [6] 85.2% | [7] 84.8% | [8] 88% | [9] 101%

COc1cc(C(=O)OCCCCCCCCCCC[P+](c2ccccc2)(c2ccccc2)c2ccccc2)ccc1O
active: [1] 0.0119% | [2] 1.83% | [3] -75.7% | [4] -54.9% | [5] -89.8% | [6] -22.3% | [7] -98.1% | [8] -16% | [9] -97.7%

Cc1cc(Nc2nc(-c3ccncc3)nc3ccccc23)n[nH]1
active: [3] -23.4%
inactive: [1] 44.2% | [2] 61.3% | [4] 95% | [5] 115% | [6] 61% | [7] 89.1% | [8] 55.3% | [9] 62.7%

COc1ccc(N=C2NN=C(c3ccc(F)cc3)CS2)cc1OC
inactive: [1] 96.5% | [2] 100% | [3] 123% | [4] 94.3% | [5] 87.4% | [6] 93.2% | [7] 86.8% | [8] 86.6% | [9] 85.5%

COc1ccc(/C=C(\C#N)c2ccc([N+](=O)[O-])cc2)c2ccccc12
active: [3] -16%
inactive: [1] 75.7% | [2] 76.8% | [4] 24.3% | [5] 27% | [6] 62.5% | [7] 74.9% | [8] 37.1% | [9] 70.2% | [10] 59.2%

O=C1CCCCN1CCCCC#Cc1ccccc1C#Cc1ccccn1
inactive: [1] 94.7% | [2] 88.6% | [3] 91.9% | [4] 108% | [5] 88.9% | [6] 95.1% | [7] 98.2% | [8] 83.9% | [9] 96.8%

CCOC(=O)C(Cc1ccccc1)n1c(O)c(C=Nc2ccc(C(=O)OCCN(CC)CC)cc2)sc1=O (centres undefined)
inactive: [1] 89.4% | [2] 62.4% | [3] 99.7% | [4] 95.3% | [5] 96.3% | [6] 72.8% | [7] 88.7% | [8] 97.7% | [9] 93.7%

O=C(O)Cc1ccc2c(c1)Cc1cccnc1O2
inactive: [1] 103% | [2] 99.8% | [3] 87.9% | [4] 107% | [5] 102% | [6] 101% | [7] 99.5% | [8] 109% | [9] 100%

CCCC1OC(c2ccc(C(C)C)cc2)OCC1CC (centres undefined)
inactive: [1] 103% | [2] 97% | [3] 87.6% | [4] 106% | [5] 95.7% | [6] 78.7% | [7] 104% | [8] 102% | [9] 97.7% | [10] 104%

COc1ccc(NC(=O)/N=c2\oc3c(OC)cccc3cc2-c2cc3ccccc3[nH]2)cc1
active: [3] -8.95%
inactive: [1] 73.3% | [2] 57.7% | [4] 36.2% | [5] 34.1% | [6] 39.3% | [7] 60.6% | [8] 65.6% | [9] 73.1%

O=S=Nc1ccc([N+](=O)[O-])cc1
inactive: [1] 85.2% | [2] 94.1% | [3] 88.7% | [4] 103% | [5] 91.6% | [6] 96.8% | [7] 101% | [8] 73% | [9] 71.2%

CC/C=C\C/C=C\C[C@H](O)C/C=C1/C(=O)C=C[C@H]1C/C=C\CCC(=O)OC
active: [1] -13.3% [8.25 µM] | [2] 2.84% [8.25 µM] | [8] 4.47% [8.25 µM] | [9] -71.8% [8.25 µM]
inactive: [3] 75.2% [8.25 µM] | [4] 62.4% [8.25 µM] | [5] 15% [8.25 µM] | [6] 20.1% [8.25 µM] | [7] 24.5% [8.25 µM]

COc1cc(NC(=O)CCl)ccc(=O)c1
inactive: [1] 28.6% | [2] 70.1% | [3] 72% | [4] 93% | [5] 31.9% | [6] 74.6% | [7] 75% | [8] 57.2% | [9] 49.1%

Reference: PubChem BioAssay (NCI)
